From PubChem
aSyn 5UTR act: Activators working through SNCA 5'UTR binding (MLPCN). AID 1814. activity score, % (tested at 7.5 µM), hits read low. alpha-synuclein 5'UTR reporter, activators screen. 7.1% of 300,000 active; in the data active = activity score below about -60%
The depositor's hits bear a star. The list is a sample of the results.

SMILES	aSyn 5UTR act
CSc1ccccc1-c1nnc(-c2ccc(Cl)c(Cl)c2)o1	-98*
Nc1c(C(=O)Nc2cccc(C(=O)O)c2)sc2nc3c(cc12)CCCC3	77
Nc1ccc2c(c1)C(=O)C(=O)c1ccccc1-2	130
CCOC(=O)c1cnn(-c2ncnc3c2oc2ccccc23)c1N	-98*
Cc1cc(NC(=O)COc2cccc3cccnc23)no1	-96*
CC(=O)NC1=NN(C(C)=O)C(c2ccc(C(C)C)cc2)S1 (centres undefined)	-77*
CC(C)CC(=O)Nc1nnc(-c2ccco2)s1	-151*
Cc1occc1C(=O)Nc1ccc(Br)cc1F	-165*
c1ccc2c(c1)Cc1cc(CN3CCOCC3)ccc1-2	-113*
O=C(CNCc1cccs1)Nc1ccc(N2CCCCCC2)cc1	-63*
CC#CC(=O)N1CCC(C(=O)Nc2ccc(Oc3ccccc3)nc2)CC1	-175*
Cc1cc(C)c(C(CC(=O)c2cccs2)C(C#N)C#N)c(C)c1 (centres undefined)	-189*
O=C(Nc1cccc(Cl)c1)Nc1nccs1	-159*
CCOC(=O)c1cnc(SCc2cccc(C)c2)nc1N	-89*
O=C(CNC(=S)NC(=O)c1cccs1)c1ccccc1	-74*
Cc1cc2nc(/C=C/c3cccnc3)[nH]c2cc1C	92
O=C(COC(=O)c1ccccc1Nc1ccc(SC(F)F)cc1)NCc1ccco1	-91*
COc1ccnc(Oc2ccc3ccccc3c2)c1C#N	-74*
COc1ccc(C)cc1N=Nc1ccc(O)c2ncccc12	68
Cc1nnc(SCC(=O)Nc2nc(-c3ccccc3)cs2)n1N	-81*
CC(C)CCNC(=O)C(=O)Nc1ccccc1	-155*
Cn1c(/C(C#N)=C(\O)c2ccc(Cl)s2)nc2ccccc21	-80*
O=C(c1ccccc1Br)N1CCCC(c2nc(-c3cccs3)no2)C1 (centres undefined)	-63*
Cc1ccc(/C=N/N2CCN(Cc3ccccc3)CC2)s1	-83*
CCC(NC(=O)c1cc(COc2ccc(OC)cc2Cl)on1)c1ccncc1 (centres undefined)	-71*
SMILES	aSyn 5UTR act
CC1CCN(c2ccc(NC(=O)c3ccc(Br)o3)cc2)CC1	-144*
CC(C)C(=O)Nc1cccc(-c2csc(-c3ccccc3)n2)c1	-70*
O=[N+]([O-])c1ccc(O)c(C=Nc2ccc3nc(-c4ccccc4)[nH]c3c2)c1	-166*
COc1cc2sc3ccc(-c4ccc(N(C)C)nc4)cc3c(=O)c2cc1OC	-141*
CC1CCN(c2nc3ccc(C(=O)N4CCN(Cc5ccc6c(c5)OCO6)CC4)cc3s2)CC1	-156*
O=C(CNC(=O)c1cccc(F)c1)N/N=C/c1ccc([N+](=O)[O-])s1	-105*
N#C/C(=C\c1ccc(Cl)cc1)c1nc2ncccc2[nH]1	-94*
Cc1ccc(-c2noc(-c3cc4ccccc4oc3=O)n2)cc1	-80*
O=C(Nc1ccc(Nc2ccccc2)cc1)c1ccc(F)cc1	-75*
COC(=O)c1ccc(/C=C2\Oc3ccccc3NC2=O)cc1	-110*
N#Cc1c(/N=C/c2cccs2)sc2c1CCC2	-88*
O=C(Nc1ccc(F)cc1Cl)c1ccc2c(=O)n3c(nc2c1)CCC3	-109*
CCOC(=O)c1nn(-c2ccc(Cl)cc2)cc1O	-124*
CCC(=O)Nc1cccc(-c2nnc(SCC(=O)c3ccccc3)n2C)c1	-103*
COc1ccccc1NC(=O)C(=O)N/N=C(\C)CC(=O)Nc1ccc(OCc2ccccc2)cc1	-62*
Cc1c(NC(=O)Nc2cccs2)cccc1[N+](=O)[O-]	-71*
NNc1nc2c(-c3ccc(F)cc3)nnn2c2ccccc12	-141*
COc1ccc(NC(=O)COC(=O)c2c(F)cccc2Cl)cc1OC	-110*
O=C(Nc1cccnc1)c1sc2cccc(F)c2c1Cl	-166*
CCCCN(CCCC)C(=S)N/N=C/c1c(C)[nH]n(-c2ccccc2)c1=O	93
CC(C)(C)c1cc(NCCCn2ccnc2)n2ncc(-c3ccc(Cl)cc3)c2n1	-109*
COc1ccccc1NC(=O)Cn1c(CN2CCCCC2)nc2ccccc2c1=O	-63*
Cc1nc(NC(=O)Nc2ccc(Cl)cc2)sc1C	-164*
Cc1cc(C)nc(N/N=C/c2ccccc2)n1	-73*
COc1ccc(CCNC(=O)c2ccc(Cl)cc2Cl)cc1OC	-99*
SMILES	aSyn 5UTR act
Cc1ccc(NC(=O)c2ccc3ccccc3n2)nc1	-163*
Cc1ccc(NC(=O)c2ccc3snnc3c2)cc1C	-165*
COC(=O)c1sc(NC(=O)/C=C/c2ccc(C)o2)nc1C	-65*
O=C(Nc1nccs1)c1ccccc1N=Cc1ccccc1	-84*
COc1ccccc1Nc1ncnc2c1cnn2-c1cccc(C)c1	-84*
O=C(O)c1ccc(N/N=C/c2ccc(-c3cc(Cl)ccc3Cl)o2)cc1	-156*
CC(C)c1ccc(/C=C/C(=O)N2CCOCC2)cc1	-156*
Cc1cc2oc(=O)cc(CN3CCC(C)CC3)c2cc1C	-82*
O=C(Nc1ncc(Cl)cn1)c1cccs1	-69*
O=C(/C=C/c1ccccc1Cl)NC1CCCCC1	-119*
COC(=O)c1sc(-c2ccc(Cl)cc2)cc1N	-101*
Cc1[nH]c2ccccc2c1C(=O)CSC(=S)N(C)C	-76*
Brc1ccccc1C1CC(c2ccccc2)=Nc2ccccc2N1 (centres undefined)	-203*
Cc1ccsc1/C=N/Nc1ccc(C(=O)O)cc1	64
C=CCc1ccc(OCCOc2cccc3ccc(C)nc23)c(OC)c1	-69*
COc1ccc2cc3cc(C(=O)NC4CC4)sc3nc2c1	57
CCCCCCCn1c2c(c(=N)c3ccccc31)CCC2	79
Nc1nonc1-n1nnc(C(=O)N/N=C/c2ccc(OCc3ccccc3F)cc2)c1CNc1ccccc1	-75*
O=C(O)c1ccc(N/N=C/c2ccc(F)c(F)c2)cc1	-73*
COc1cc(/C=N/NC(=O)c2nnn(-c3nonc3N)c2C(C)C)ccc1OCc1ccccc1	-82*
O=C(NC(=S)N1CCOCC1)c1cc2ccccc2o1	-74*
COc1cccc(CCc2nc3ccccc3c(=O)n2N)c1	-68*
O=C(NC(=S)Nc1ccc(N2CCOCC2)c(Cl)c1)c1cccs1	-110*
Cc1c(Cl)c(C(=O)NNC(=S)Nc2ccc(F)cc2)nn1C	-70*
COc1ccccc1N1CCN(C(=O)c2ccc(Cl)c(S(=O)(=O)NCc3ccco3)c2)CC1	-124*
SMILES	aSyn 5UTR act
O=C(NC1CC1)c1cc2cc3ccccc3nc2s1	-152*
O=C(NCc1cccs1)Nc1ccc(Cl)cc1	-99*
Fc1ccc(-c2ccc(Nc3cccc(F)c3)nn2)cc1	-131*
Cc1ccc(C(=O)NC(=S)Nc2ccc3c(c2)OCCO3)c(C)c1	-137*
Oc1ccc(-c2csc(Nc3ccccn3)n2)cc1O	-139*
Cc1ccc(/C=C/C(=O)c2c(C)nc3ccccn23)cc1	-90*
O=C(CCOc1ccccc1)Nc1ccc(Br)cc1	-113*
Cc1ccn2cc(-c3ccc(Br)cc3)nc2c1	63
Cc1ccc2nc(-c3cc(N)cc(N)c3)oc2c1	62
Cc1ccc(S(=O)(=O)c2cc3ccccc3oc2=O)cc1	-111*
O=C(NC1CCCCCCC1)NC1CCCCC1	-127*
COc1ccc(C(=O)Nc2cc(C)c(NC(=O)c3ccccn3)cn2)cc1	-78*
